Data published in ChEMBL document CHEMBL3988442, “University of Dundee, Small-Polar-MMV Screening Library” (2021).
For some of these results: Potency and affinity values are given separately.

Columns and labels:
Parameters in all cases: scale not given: direction of the effect not stated beside the values
[1] = target: Protein translocase subunit SecA (Escherichia coli (strain K12)) (UniProt P10408); test: Assay to Identify E. coli SecA ATPase Inhibitors; type: functional; conditions: 30 µM
[2] = target: T1, Ubiquitin-activating enzyme e1, putative (Leishmania donovani (strain BPK282A1)) (UniProt E9BSI1); test: Leishmania donovani Ubiquitin Activating Enzyme (LdE1); type: functional; conditions: 30 µM
T1 sequence (whole entry): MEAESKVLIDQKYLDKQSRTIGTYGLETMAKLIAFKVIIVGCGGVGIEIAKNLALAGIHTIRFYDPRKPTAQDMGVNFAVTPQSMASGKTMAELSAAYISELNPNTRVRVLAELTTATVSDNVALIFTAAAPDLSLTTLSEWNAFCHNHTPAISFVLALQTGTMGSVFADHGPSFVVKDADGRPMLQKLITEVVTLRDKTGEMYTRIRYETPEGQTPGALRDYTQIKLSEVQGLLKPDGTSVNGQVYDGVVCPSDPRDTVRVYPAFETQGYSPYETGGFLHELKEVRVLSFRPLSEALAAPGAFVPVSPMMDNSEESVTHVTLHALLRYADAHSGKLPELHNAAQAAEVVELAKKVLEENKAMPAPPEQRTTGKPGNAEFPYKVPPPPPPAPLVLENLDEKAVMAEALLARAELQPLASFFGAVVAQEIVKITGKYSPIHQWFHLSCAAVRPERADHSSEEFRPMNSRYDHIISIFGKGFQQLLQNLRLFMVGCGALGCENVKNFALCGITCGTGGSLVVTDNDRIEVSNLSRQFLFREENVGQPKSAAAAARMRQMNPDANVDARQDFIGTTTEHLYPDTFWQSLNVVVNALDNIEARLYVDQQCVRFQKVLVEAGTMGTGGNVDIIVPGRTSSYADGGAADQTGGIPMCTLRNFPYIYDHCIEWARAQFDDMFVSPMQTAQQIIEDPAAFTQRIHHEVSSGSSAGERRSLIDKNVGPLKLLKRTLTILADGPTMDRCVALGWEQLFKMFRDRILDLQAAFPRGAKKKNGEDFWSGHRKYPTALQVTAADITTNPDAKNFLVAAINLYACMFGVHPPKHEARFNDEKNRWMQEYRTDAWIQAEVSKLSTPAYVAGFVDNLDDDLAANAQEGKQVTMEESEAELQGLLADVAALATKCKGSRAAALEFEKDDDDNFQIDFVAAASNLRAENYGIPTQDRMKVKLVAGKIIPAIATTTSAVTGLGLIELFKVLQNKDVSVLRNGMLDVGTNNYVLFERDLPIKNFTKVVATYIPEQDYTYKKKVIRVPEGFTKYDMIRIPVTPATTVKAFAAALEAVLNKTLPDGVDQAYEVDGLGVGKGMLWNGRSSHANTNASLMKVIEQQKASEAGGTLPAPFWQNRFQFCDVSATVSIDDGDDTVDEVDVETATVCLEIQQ

[3] = target: AMP-activated protein kinase, AMPK (Homo sapiens) (UniProt P54646+O43741+P54619+Q9UGJ0+Q9Y478+Q13131+Q9UGI9); test: AMP-dependent Kinase enzyme assay. An in vitro enzyme assay that detects ADP turnover that is directly proportional to AMPK activity. This uses naive AMPK that is activated during the assay with MK-8722; type: functional; conditions: 30 µM
[4] = target: Sialic acid-binding Ig-like lectin 9 (Homo sapiens) (UniProt Q9Y336); test: Hs-Siglec9 ALPHAscreen SOP 20170721; conditions: 10 µM
Sequence of Sialic acid-binding Ig-like lectin 9 (Homo sapiens) (Q9Y336 whole entry): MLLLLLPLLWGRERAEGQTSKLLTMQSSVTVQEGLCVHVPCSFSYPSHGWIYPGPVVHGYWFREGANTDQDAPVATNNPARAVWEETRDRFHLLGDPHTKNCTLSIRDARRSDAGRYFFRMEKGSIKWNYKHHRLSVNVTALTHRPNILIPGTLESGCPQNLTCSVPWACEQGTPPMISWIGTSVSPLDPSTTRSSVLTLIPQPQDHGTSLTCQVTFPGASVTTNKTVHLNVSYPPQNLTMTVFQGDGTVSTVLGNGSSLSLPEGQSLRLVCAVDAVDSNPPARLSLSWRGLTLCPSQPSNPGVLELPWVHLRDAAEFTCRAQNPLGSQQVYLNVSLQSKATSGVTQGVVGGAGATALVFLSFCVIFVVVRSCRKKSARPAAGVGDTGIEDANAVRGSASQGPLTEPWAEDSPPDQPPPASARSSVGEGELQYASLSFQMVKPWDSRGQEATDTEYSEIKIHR

[5] = system: Trypanosoma cruzi; test: Trypanosoma cruzi phosphomannomutase and mannose-1-phosphate guanylyltransferase assay; type: functional; conditions: 10 µM
[6] = target: T2, Arginase-2, mitochondrial (Homo sapiens) (UniProt P78540); test: in vitro enzyme assay to detect the production of urea directly proportional to the activity of Arginase II; type: functional; conditions: 33.3 µM; note: in the data most compounds retested in dose-response had high values
T2 sequence (whole entry): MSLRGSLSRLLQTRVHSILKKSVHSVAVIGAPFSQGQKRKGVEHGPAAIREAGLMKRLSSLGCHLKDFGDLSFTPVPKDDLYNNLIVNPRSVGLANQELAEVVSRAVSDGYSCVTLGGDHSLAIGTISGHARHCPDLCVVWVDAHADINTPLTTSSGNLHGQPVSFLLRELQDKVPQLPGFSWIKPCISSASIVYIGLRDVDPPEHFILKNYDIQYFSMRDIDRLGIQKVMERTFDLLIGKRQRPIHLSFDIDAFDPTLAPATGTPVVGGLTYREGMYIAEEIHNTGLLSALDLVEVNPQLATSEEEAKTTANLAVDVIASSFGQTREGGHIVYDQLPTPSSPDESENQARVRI

[7] = target: T3, Proteasome subunit beta (Trypanosoma cruzi) (UniProt O96673); test: Trypanosoma cruzi proteasome chymotrypsin-like activity (TcProtChymo) assay.; note: in the data most compounds retested in dose-response had high values; type: functional; conditions: 9.37 µM
T3 sequence (whole entry): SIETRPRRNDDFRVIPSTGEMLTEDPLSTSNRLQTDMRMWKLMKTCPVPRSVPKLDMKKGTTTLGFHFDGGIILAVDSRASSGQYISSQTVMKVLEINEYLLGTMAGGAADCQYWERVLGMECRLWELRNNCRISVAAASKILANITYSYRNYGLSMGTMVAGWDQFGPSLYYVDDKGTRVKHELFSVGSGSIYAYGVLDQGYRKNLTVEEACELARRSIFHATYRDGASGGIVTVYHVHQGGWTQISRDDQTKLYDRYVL

[8] = species on record: Homo sapiens; test: To identify inhibition of the IFN signalling (Jak-Stat) pathway via expression of an eGFP reporter gene under the control of an IFN-stimulated response element (ISRE) containing MxA promoter.; type: functional; conditions: 30 µM
[9] = target: T4, Tyrosyl-tRNA synthetase, putative (Trypanosoma cruzi (strain CL Brener)) (UniProt Q4DSP6); test: Trypanosoma cruzi tyrosyl tRNA synthetase (TcYRS) _High Tyrosine SOP; type: functional; conditions: 30 µM; note: in the data most compounds retested in dose-response had high values
T4 sequence (whole entry): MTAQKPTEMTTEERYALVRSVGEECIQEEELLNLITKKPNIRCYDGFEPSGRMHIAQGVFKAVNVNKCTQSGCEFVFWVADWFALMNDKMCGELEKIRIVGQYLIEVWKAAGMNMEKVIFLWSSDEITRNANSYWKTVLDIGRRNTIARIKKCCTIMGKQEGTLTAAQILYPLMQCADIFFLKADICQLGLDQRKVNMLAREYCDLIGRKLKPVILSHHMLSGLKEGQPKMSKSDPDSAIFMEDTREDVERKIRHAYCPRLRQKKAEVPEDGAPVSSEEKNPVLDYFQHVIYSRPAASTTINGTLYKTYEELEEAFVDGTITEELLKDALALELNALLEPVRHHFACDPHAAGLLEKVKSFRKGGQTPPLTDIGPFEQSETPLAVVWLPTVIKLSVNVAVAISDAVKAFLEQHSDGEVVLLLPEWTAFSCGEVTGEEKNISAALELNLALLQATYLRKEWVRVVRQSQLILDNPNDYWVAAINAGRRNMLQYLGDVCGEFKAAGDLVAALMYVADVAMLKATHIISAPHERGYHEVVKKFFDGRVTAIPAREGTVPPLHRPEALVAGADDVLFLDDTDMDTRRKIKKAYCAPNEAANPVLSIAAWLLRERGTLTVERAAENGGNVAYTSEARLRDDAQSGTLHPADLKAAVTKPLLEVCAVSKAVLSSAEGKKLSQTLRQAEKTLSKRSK

[10] = target: T4, Tyrosyl-tRNA synthetase, putative (Trypanosoma cruzi (strain CL Brener)); test: Trypanosoma cruzi tyrosyl tRNA synthetase (TcYRS) SOP; type: functional; conditions: 30 µM
[11] = target: Chromo domain-containing protein 1 (Saccharomyces cerevisiae (strain ATCC 204508 / S288c) (Baker's yeast)) (UniProt P32657); test: ScCHD-1 Enzyme Inhibition Assay; type: functional; conditions: 30 µM; note: in the data most compounds retested in dose-response had high values
Sequence of Chromo domain-containing protein 1 (Saccharomyces cerevisiae (strain ATCC 204508 / S288c) (Baker's yeast)) (P32657 whole entry, the tested form may be a part): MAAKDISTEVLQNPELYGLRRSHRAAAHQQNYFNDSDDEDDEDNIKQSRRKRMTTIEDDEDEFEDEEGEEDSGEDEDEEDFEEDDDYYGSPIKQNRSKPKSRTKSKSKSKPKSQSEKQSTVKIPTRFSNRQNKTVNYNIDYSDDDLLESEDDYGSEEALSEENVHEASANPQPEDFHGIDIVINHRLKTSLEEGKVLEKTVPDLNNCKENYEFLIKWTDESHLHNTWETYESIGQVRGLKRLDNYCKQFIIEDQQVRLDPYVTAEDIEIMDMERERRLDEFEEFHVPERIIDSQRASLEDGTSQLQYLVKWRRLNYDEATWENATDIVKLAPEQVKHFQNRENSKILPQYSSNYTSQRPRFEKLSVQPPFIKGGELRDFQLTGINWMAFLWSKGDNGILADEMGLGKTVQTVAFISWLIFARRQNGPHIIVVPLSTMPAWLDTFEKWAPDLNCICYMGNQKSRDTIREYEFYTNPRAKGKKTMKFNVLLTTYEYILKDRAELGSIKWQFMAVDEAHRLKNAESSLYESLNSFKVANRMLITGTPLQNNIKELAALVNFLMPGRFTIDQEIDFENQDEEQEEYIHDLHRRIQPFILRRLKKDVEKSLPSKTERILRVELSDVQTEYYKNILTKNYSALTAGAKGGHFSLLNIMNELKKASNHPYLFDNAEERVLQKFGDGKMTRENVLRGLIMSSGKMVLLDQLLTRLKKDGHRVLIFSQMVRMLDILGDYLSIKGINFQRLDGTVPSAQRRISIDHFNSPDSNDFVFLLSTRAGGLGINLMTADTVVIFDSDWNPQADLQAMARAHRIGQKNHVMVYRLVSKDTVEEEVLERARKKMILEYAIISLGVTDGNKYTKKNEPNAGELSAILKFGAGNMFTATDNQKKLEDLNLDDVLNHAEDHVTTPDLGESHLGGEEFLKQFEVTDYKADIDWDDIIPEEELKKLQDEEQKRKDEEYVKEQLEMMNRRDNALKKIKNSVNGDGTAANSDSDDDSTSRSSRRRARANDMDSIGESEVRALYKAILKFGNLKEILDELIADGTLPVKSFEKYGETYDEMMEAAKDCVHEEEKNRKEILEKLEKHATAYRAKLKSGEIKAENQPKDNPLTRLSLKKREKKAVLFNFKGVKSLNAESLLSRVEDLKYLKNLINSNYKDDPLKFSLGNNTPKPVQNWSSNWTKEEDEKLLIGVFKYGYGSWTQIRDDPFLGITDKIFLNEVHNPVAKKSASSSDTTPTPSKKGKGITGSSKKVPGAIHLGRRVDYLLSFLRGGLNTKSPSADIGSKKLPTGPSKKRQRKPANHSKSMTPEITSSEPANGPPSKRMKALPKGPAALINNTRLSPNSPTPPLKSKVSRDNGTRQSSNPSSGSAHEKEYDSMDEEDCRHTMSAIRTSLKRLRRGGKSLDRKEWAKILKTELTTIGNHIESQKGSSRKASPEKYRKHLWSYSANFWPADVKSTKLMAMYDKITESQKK

Sequence of Protein translocase subunit SecA (Escherichia coli (strain K12)) (P10408 whole entry): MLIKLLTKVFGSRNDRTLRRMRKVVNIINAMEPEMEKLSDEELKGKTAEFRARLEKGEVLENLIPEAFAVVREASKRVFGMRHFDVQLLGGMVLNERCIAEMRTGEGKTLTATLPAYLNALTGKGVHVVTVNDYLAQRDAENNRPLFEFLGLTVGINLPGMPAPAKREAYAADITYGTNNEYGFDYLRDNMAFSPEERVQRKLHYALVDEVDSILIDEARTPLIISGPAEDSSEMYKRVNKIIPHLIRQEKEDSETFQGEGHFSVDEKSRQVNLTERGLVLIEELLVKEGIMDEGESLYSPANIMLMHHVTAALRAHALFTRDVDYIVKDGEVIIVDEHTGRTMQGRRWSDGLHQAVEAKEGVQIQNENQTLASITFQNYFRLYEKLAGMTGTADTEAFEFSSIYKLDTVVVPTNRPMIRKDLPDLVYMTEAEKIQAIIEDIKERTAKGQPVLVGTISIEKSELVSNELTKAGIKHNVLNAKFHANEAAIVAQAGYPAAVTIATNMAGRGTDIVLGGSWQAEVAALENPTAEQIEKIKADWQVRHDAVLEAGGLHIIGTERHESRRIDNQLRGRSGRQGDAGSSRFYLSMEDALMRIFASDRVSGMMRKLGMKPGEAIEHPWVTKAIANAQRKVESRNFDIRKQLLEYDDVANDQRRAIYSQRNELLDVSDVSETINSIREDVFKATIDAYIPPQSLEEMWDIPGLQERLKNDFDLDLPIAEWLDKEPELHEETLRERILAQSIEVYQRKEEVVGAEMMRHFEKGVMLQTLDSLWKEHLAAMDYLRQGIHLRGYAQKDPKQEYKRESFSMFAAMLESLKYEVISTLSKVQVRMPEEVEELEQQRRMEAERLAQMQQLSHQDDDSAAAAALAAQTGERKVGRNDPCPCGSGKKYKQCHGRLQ

Structure (SMILES) | Percent Effect [1] [%] | Percent Effect [2] [%] | Percent Effect [3] [%] | Percent Effect [4] [%] | Percent Effect [5] [%] | Percent Effect [6] [%] | Percent Effect [7] [%] | Percent Effect [8] [%] | Percent Effect [9] [%] | Percent Effect [10] [%] | Percent Effect [11] [%]
CCc1ccc(S(=O)(=O)Nc2cc(C(=O)O)c(F)cc2F)s1 | -10.3 | 2.63 | -14.5 | 19.8 | 9.99 | 1.08 | 6.51 | 4.81 | 2.46 | 16.1 | -10.2
CC(Oc1ccccc1C(F)(F)F)C(=O)NCCC(=O)N(C)C (stereo not drawn) | -4.14 | 8.11 | -2.52 | 6.01 | 2.93 | 26.2 | 3.47 | -11.3 | 4.95 | 13.4 | -4
O=C1CC(NCc2ccncc2)CN1Cc1cccc(F)c1 (stereo not drawn) | -3.06 | -2.7 | -0.958 | 0.392 | -2.9 | -2.86 | 11.6 | -9.68 | 1.59 | 2.44 | -0.358
CN(Cc1cn2c(n1)CN(c1ncc(F)cn1)CC2)Cc1ccco1 | -3.08 | 13.3 | -4.28 | -1.26 | 0.197 | 4.89 | 20.7 | 1.67 | 9.57 | 21.8 | -5.99
NC(=O)c1ccc(NC(=O)CCN2CCCC(N3CCCC3)C2)cc1 (stereo not drawn) | -9.36 | 13.5 | -4.04 | 16.5 | 8.98 | 22.5 | 9.38 | 19.4 | 9.9 | 15.8 | -5.57
CCc1noc(C)c1C(=O)N(C)Cc1ncc(C)c(OC)c1C | -5.87 | 10.4 | 5.05 | -5.08 | 6.76 | 2.32 | 7.36 | 7.84 | 8.57 | 18.8 | -14.6
CN1CCN(C(=O)CC2CCN(CCc3ccccn3)CC2)CC1 | -2.81 | 5.2 | 3.53 | 5.15 | 5.58 | 4.84 | 3.48 | 9.07 | 6.67 | 18.8 | -17.3
NC(=O)c1nnn(-c2ccc(Br)cc2)n1 | -5.42 | 18.2 | -6.83 | -10.8 | 7.59 | 3.23 | 11.5 | 17.2 | 5.29 | 6.41 | -9.19
